# Screens from PubChem.
# Rows were chosen to be rich in hits. Some 2.3% of all compounds tested hit in one or more screens of this group.
# MCL1 BIM primary – inhibitors of MCL1 binding to BIM-BH3, primary screen, biochemical, fluorescence polarization; Induced myeloid leukemia cell differentiation protein Mcl-1 (Homo sapiens), Q07820; GST-MCL1 / FITC-Bim-BH3 fluorescence polarization; inhibition, % at 10.9 µM; 320,000 tested, 0.68% active;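 active = inhibition above the mean inhibition of all tested compounds plus 3 SD, set per campaign, cut at about 40% in these data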;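 also: 0% = DMSO wells and 100% = unlabeled Bim-BH3 peptide control; higher means more loss of mP so more displacement of Bim peptide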
# Target sequence (Q07820 whole entry, looked up): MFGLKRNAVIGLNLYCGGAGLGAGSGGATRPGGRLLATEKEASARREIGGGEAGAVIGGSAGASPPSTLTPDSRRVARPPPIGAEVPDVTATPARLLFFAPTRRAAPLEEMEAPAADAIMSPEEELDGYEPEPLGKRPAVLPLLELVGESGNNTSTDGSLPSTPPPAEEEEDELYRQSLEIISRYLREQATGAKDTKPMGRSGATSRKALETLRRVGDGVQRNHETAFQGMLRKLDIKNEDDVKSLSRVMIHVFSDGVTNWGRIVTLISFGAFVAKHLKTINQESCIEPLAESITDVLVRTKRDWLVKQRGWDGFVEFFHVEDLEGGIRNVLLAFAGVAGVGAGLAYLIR
# GLD-1 RNA inh – GLD-1/TGE RNA complex disruptors, primary screen, biochemical, fluorescence polarization; Female germline-specific tumor suppressor gld-1 (Caenorhabditis elegans), Q17339; purified GLD-1 + fluorescein TGE RNA; inhibition, % at 5.96 µM; 320,000 tested, 0.44% active;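 active = percent inhibition above a per-plate cutoff, the plate mean of test compounds plus 3 SD, cut at about 30% in these data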;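 also: 0% = DMSO wells with GLD-1 and probe and 100% = wells lacking GLD-1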
# BCLXL inh – inhibitors of human Bcl-xL, primary screen, biochemical, fluorescence polarization, HTS; Bcl-2-like protein 1 (Homo sapiens), Q07817; GST-Bcl-xL / FITC-Bim BH3 peptide fluorescence polarization; inhibition, % at 10.9 µM; 320,000 tested, 0.7% active;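 active = inhibition above the mean of all tested compounds plus 3 SD, cutoff set per campaign, cut at about 30% in these data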;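 also: 0% = DMSO wells and 100% = unlabeled Bim-BH3 peptide competitor; inhibitors lower millipolarization by displacing the labeled peptide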
# Target sequence (Q07817 whole entry, looked up): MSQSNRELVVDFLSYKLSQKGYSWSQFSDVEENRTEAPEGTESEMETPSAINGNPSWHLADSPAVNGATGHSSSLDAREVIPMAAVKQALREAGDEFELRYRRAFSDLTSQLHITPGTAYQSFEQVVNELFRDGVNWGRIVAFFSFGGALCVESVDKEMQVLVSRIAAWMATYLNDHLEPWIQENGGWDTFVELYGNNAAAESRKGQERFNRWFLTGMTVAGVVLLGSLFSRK
# Mcl1-Noxa inh – Mcl-1/Noxa binding inhibitors, primary screen, biochemical, TR-FRET, 1536-well | 220,000 tested, 1.5% active | AID 1022, 2008 | inhibition, % at 21.7 µM | TR-FRET Mcl-1/Noxa peptide binding, 2 h;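 active = compounds that cut the protein-peptide binding signal by more than 50% relative to plate controls in a single-dose test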;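 also: His-tagged Mcl-1 with rhodamine Noxa BH3 peptide and terbium anti-His antibody; 0% = Mcl-1 plus Noxa peptide wells and 100% = peptide-only wells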
# Mcl-1 Bim block – inhibitors of Bim peptide binding to Mcl-1, primary screen, biochemical, bead-based flow cytometry, multiplex; Induced myeloid leukemia cell differentiation protein Mcl-1 (Homo sapiens), Q07820; Bim peptide-Mcl-1 binding; inhibition, % at 10 µM; 190,000 tested, 0.1% active; in the data active = inhibition above about 40%;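 also: 0% = no compound tracer wells and 100% = peptide blocker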
# Mcl1 Bid PPI – Mcl-1/Bid binding inhibitors, primary screen, biochemical, TR-FRET, 1536-well; Induced myeloid leukemia cell differentiation protein Mcl-1 (Homo sapiens), Q07820; TR-FRET Mcl-1/Bid-Dy647 peptide binding; inhibition, % at 21.7 µM; 220,000 tested, 0.97% active; AID 1021, 2008;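 active = compounds that cut the binding signal by more than half at the single screening dose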;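 also: His-tagged Mcl-1 with europium anti-His antibody binding Bid BH3 peptide; 0% = Mcl-1 plus peptide wells and 100% = peptide-only wells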
# Bcl-xL conf – Bcl-xL inhibitors blocking Bim BH3 binding, confirmation, counter-screen for MCL1 inhibitor project, biochemical, fluorescence polarization; GST-Bcl-xL / FITC-Bim BH3 peptide FP binding; 1,700 tested, 54% active; shares compounds with MCL1 BIM primary; inhibition, % at 10.9 µM; AID 2166, 2009;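 active = inhibition above a cutoff equal to the mean inhibition of all tested compounds plus 3 SD, cut at about 30% in these data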;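 also: 0% = DMSO wells and 100% = unlabeled Bim BH3 control peptide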
# MCL1 BIM confirm – inhibitors of MCL1 binding to BIM-BH3, confirmation, biochemical, fluorescence polarization, triplicate; AID 2168, 2009; GST-MCL1 / FITC-Bim-BH3 fluorescence polarization; inhibition, % at 10.9 µM; shares compounds with MCL1 BIM primary; 1,700 tested, 61% active;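 active = inhibition above the average of all tested compounds plus 3 SD, cut at about 40% in these data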;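 also: 0% = DMSO wells and 100% = unlabeled Bim-BH3 control peptide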
# * marks the source's active call; other numbers are inactive results; i = inactive; / = no result given; + = active, no number.
SMILES,MCL1 BIM primary,GLD-1 RNA inh,BCLXL inh,Mcl1-Noxa inh,Mcl-1 Bim block,Mcl1 Bid PPI,Bcl-xL conf,MCL1 BIM confirm
CCn1c(CCNC(=O)c2ccc(OC)cc2)nnc1SCc1ccc(Cl)c(Cl)c1,8,6,6,20,0,-10,/,/
O=C(NCc1ccc2c(c1)OCO2)C1CCCCC1,4,2,4,/,/,/,/,/
CC(=O)Oc1ccc2c(=O)c(Oc3ccccc3)coc2c1OC(C)=O,50*,-2,15,26,0,-104,20,40
COc1cccc(C(=O)Nc2ccc3c(c2)n(C)c(=O)n3C)c1,1,4,3,/,/,/,/,/
O=C1c2ccccc2C(=O)N1Cc1ccco1,-2,-3,4,8,4,3,/,/
O=C1OC(Nc2cc(Br)cc3cccnc23)c2ccccc21 (stereo unspecified),90*,11,64*,11,-4,-41,56*,68*
CCC(=O)N1CCc2cc(S(=O)(=O)NC(C(=O)N3CCN(c4ccc(F)cc4)CC3)C(C)C)ccc21 (stereo unspecified),-2,5,1,/,/,/,/,/
CNc1ccccc(C(=O)/C=C/c2ccccc2OC)c1=O,41*,5,24,63*,3,-99,29,62*
O=C(CSc1nnc(SCc2ccccc2Cl)s1)N/N=C/c1c[nH]c2ccccc12,4,5,4,26,-8,22,/,/
COC(=O)CCCC1=CC2=CC(=O)C(C)(OC(=O)c3ccco3)C(=O)C2=CO1 (stereo unspecified),88*,73*,67*,/,/,/,75*,110*
CC(=O)Nc1ccc(Nc2ccc3c4c(cc(=O)n3C)-c3ccccc3C(=O)c24)cc1,57*,28,61*,56*,8,1,61*,70*
Cn1cccc1/C=C1\SC(=S)N(NC(=O)c2ccccc2O)C1=O,-85,-131,-51,-2,/,-24,/,/
O=C1NC(=S)S/C1=C/c1ccc(N2CCOCC2)o1,65*,12,47*,i,12,-54,39*,32
CCN(CC)S(=O)(=O)c1ccc(N2CCOCC2)c(NC(=O)c2ccc(N3CCCC3=O)cc2)c1,0,4,-1,/,/,/,/,/
O=C(O)c1ccc(-c2ccc(/C=c3/sc4nc5ccccc5n4c3=O)o2)cc1Cl,40*,-7,14,/,/,/,-13,-21
Cn1c(N)c(C(=O)CSc2nnnn2-c2ccccc2)c(=O)n(C)c1=O,-4,-9,-8,-8,/,-6,/,/
O=C1/C(=C/c2ccc(N3CCOCC3)o2)SC(=Nc2ccccc2)N1CCc1c[nH]c2ccccc12,-104,10,-77,38,-21,-63,/,/
Cc1ccc(C)n1-c1ccccc1N,87*,99*,92*,11,-5,-30,-123,-194
CN1/C(=C\C=N\NC(=O)c2cccnc2)C(C)(C)c2ccccc21,8,7,6,1,0,-26,/,/
Cc1nc2c(c(=O)n1CCC1=CCCCC1)c1nc3ccccc3nc1n2/N=C/c1ccco1,49*,10,39*,94*,6,74*,32*,58*
CCOC(=O)c1c(C)[nH]c(/C(C)=N/O)c1C,8,1,4,7,0,-22,/,/
C=CCc1c(C)nc(SCC(N)=O)[nH]c1=O,-1,-13,-1,27,0,10,/,/
Oc1ccc(C2=Nn3c(nnc3-c3ccco3)SC2)cc1O,60*,1,18,38,33,-2,29,73*
N#CC1=C(N)C(C#N)(C#N)C(c2cccnc2)C2CCCC=C12 (stereo unspecified),81*,60*,84*,31,0,-9,75*,85*
NC(=S)N/N=C/c1ncc(C(F)(F)F)cc1Cl,153*,101*,146*,-20,/,-58,95*,113*
SMILES,MCL1 BIM primary,GLD-1 RNA inh,BCLXL inh,Mcl1-Noxa inh,Mcl-1 Bim block,Mcl1 Bid PPI,Bcl-xL conf,MCL1 BIM confirm
CCCNC(=O)c1ccccc1NC(=O)COc1cccc2c1OC(C)(C)C2,5,0,-1,/,/,/,/,/
CC(=O)c1ccc(NC(=O)C2Cc3ccccc3CN2C(=O)c2ccccc2)cc1 (stereo unspecified),-6,2,-2,8,0,0,/,/
CCCCn1c(SCC(=O)NCc2ccco2)nc2cc(S(N)(=O)=O)ccc21,41*,-1,-8,-8,2,-28,4,12
Cc1ccc(CNc2ccc3c(c2)OCO3)c(C)c1,144*,0,127*,38,3,-61,72*,90*
COc1cccc2c(SCC(=O)N/N=C/c3ccc(O)c(O)c3)cc(C)nc12,43*,-6,2,64*,10,-16,36*,72*
CC1=Nc2ccccc2/C1=C\c1nc(-c2ccccc2)oc1O,-19,-61,-2,11,0,-23,/,/
CCOC(=O)Cn1ccc(NC(=O)c2ccc3c(c2)OCO3)n1,3,10,-1,/,/,/,/,/
COc1ccc(/C=C/C(=O)Nc2cccnc2Cl)cc1,2,8,0,/,/,/,/,/
Cc1ccc(N2C(=O)c3ccccc3C2=O)nc1,-6,0,-2,/,/,/,/,/
